PPARg SRC3 recr – promotes SRC-3 coactivator recruitment by human PPARgamma | 200,000 tested, 0.26% active | P37231 | biochemical PPARgamma/SRC-3 coactivator recruitment assay | activation, % at 8 µM; in the data active = activation above about 23%;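 also: 0% = DMSO and 100% = reference agonist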
Target sequence (P37231 whole entry, looked up): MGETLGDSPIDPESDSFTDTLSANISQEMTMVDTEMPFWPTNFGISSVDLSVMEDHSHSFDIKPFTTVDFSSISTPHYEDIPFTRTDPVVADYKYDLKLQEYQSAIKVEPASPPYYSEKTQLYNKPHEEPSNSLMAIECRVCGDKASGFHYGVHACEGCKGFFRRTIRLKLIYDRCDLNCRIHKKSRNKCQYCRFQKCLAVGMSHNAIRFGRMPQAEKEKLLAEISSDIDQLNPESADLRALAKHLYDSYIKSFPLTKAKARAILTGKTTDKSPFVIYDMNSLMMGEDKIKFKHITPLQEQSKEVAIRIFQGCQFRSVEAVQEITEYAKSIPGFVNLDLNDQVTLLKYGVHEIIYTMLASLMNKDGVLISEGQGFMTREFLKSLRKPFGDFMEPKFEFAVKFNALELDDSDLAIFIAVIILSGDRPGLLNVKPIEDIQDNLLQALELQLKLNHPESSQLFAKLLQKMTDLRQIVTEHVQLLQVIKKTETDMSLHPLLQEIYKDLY
SRC1 TRFRET art – counter-screen for PPARgamma SRC-1 recruitment agonists: TR-FRET artefact | TR-FRET detection artefact counter-screen, emission ratio; hits give high values | TR-FRET ratio at 8 µM | 99,000 tested, 0.34% active; in the data active = TR-FRET ratio above about 2300
PPARg SRC1 recr – promotes SRC-1 coactivator recruitment by human PPARgamma. PPARgamma-SRC-1 coactivator recruitment biochemical assay. activation, % at 8 µM. 200,000 tested, 0.41% active; in the data active = activation above about 19%;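 also: 0% = DMSO and 100% = reference agonist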
SRC3 TRFRET art – counter-screen for PPARgamma SRC-3 recruitment agonists: TR-FRET artefact. AID 1048. 99,000 tested, 0.39% active. TR-FRET ratio at 8 µM. PPARgamma/SRC-3 format; hits give high values
PPARg SRC2 recr – promotes SRC-2 coactivator recruitment by human PPARgamma; P37231; PPARgamma LBD-SRC-2 recruitment, biochemical; activation, % at 8 µM; 200,000 tested, 0.34% active; in the data active = activation above about 22%;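 also: 0% = vehicle and 100% = reference agonist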
TR-FRET SRC-2 ct – flags TR-FRET format artefacts in PPARgamma SRC-2 recruitment agonist screen; TR-FRET artefact counter-screen; hits give high values; 200,000 tested, 0.4% active; TR-FRET ratio at 8 µM
PPARg SRC2 ag – human PPARgamma SRC-2 recruitment agonism, confirmation; activation, % at 8 µM; 790 tested, 52% active; biochemical SRC-2 recruitment by PPARgamma; shares compounds with PPARg SRC3 recr; in the data active = activation above about 22%;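 also: 0% = vehicle alone and 100% = reference agonist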
PPARg SRC1 conf – human PPARgamma SRC-1 recruitment agonism, confirmation. AID 1300. 790 tested, 43% active. activation, % at 8 µM. shares compounds with PPARg SRC3 recr. PPARgamma–SRC-1 coactivator recruitment biochemical assay; in the data active = activation above about 20%;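 also: 0% = vehicle wells and 100% = reference agonist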
PPARg SRC3 ag – confirmation of agonists of SRC-3 recruitment by human PPARgamma; shares compounds with PPARg SRC3 recr; biochemical PPARgamma-SRC-3 coactivator recruitment, agonist mode; activation, % at 8 µM; 790 tested, 29% active; AID 1301; in the data active = activation above about 24%;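 also: 0% = vehicle wells and 100% = reference agonist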
Starred values were filed as active, the others as inactive; / = no result shown. The list is not random: actives were taken first. Their share in the collection is about 0.84%. Rule as the data show it, unless noted: active = TR-FRET ratio above about 2000; inactive = the rest.

SMILES	PPARg SRC3 recr	SRC1 TRFRET art	PPARg SRC1 recr	SRC3 TRFRET art	PPARg SRC2 recr	TR-FRET SRC-2 ct	PPARg SRC2 ag	PPARg SRC1 conf	PPARg SRC3 ag
O=C(Nc1ccc2oc(-c3ccncc3)nc2c1)c1ccccc1F	39*	/	49*	/	47*	1409	2	0	1
COc1ccc(Cl)cc1NC(=S)NCc1ccco1	13	/	2	/	-4	1441	/	/	/
CCC(=O)c1ccc(OCC(=O)NC2(C#N)CCCCC2)cc1	1	2010	10	1502	3	1573	/	/	/
CS(=O)(=O)N1CCC(C(=O)Nc2cc(Cl)cc(Cl)c2)CC1	1	1999	-1	1524	7	1770	/	/	/
Cn1c(=O)cc(SCC(=O)Nc2cccnc2)c2ccccc21	93*	/	66*	/	62*	3288*	28*	17	18
COc1ccc2[nH]c(=S)[nH]c2c1	10	/	5	/	13	1534	/	/	/
COCCNC(=S)N1CCc2cc(OC)c(OC)cc2C1COc1ccc(C(C)C)cc1 (centres undefined)	4	1843	2	1427	4	1522	/	/	/
CCN(CC)CCn1c(NC(=O)c2ccc(Cl)cc2)nc2ccccc21	1	/	-5	/	153*	4842*	/	/	/
CCCCNC(=O)CSc1nc(CCC)nc2ccccc12	31*	2029	31*	1690	6	1519	15	24*	14
COC(=O)c1ccc(NC(=O)CCN2CCN(Cc3ccccc3)CC2)cc1	0	/	1	/	-6	1535	/	/	/
COc1ccc(-c2cc(C(F)F)n3ncc(C(=O)Nc4cccc(S(=O)(=O)N5CCOCC5)c4)c3n2)cc1	1	1763	4	1529	-6	1336	/	/	/
Cc1ccc(NC(=O)CCn2c(=S)oc3ccccc32)cc1	7	2071	22*	1728	12	1795	3	-1	1
COc1ccc([N+](=O)[O-])cc1NC(=O)c1ccc(Br)s1	13	2669*	22*	2129*	17	2056*	20	13	6
Cc1ccc2nc(N3CCN(C)CC3)c(C#N)cc2c1	-2	/	3	/	-4	1378	/	/	/
CCCCNC(=O)CSc1cc(=O)n(C)c2ccccc12	43*	/	33*	/	41*	2320*	31*	20*	21
CC(C)COC(=O)CNc1n[nH]c(=S)[nH]c1=O	86*	/	52*	/	63*	2814*	78*	58*	52*
CCC(=Nc1ccc(N)cc1)C1=C(O)C(C(=O)OC)C(C)(C)CC1=O (centres undefined)	38*	/	23*	/	23*	1785	1	4	6
CN(C)C(=O)COC(=O)c1ccccc1Sc1ccccc1C#N	4	1957	13	1480	12	1720	/	/	/
Cc1occc1C(=O)NNC(=S)NCc1ccccc1	2	1879	9	1699	0	1564	/	/	/
Cc1ccc(CNC(=O)CCC2CCCN(Cc3c(C)nn(C(C)C)c3C)C2)o1 (centres undefined)	-1	1694	-3	1675	5	1736	/	/	/
Cn1c(=O)cc(SCC(=O)NCC2COc3ccccc3O2)c2ccccc21 (centres undefined)	12	/	4	/	15	1878	/	/	/
Cc1cccc(OCCOc2ccccc2C=C(C#N)C#N)c1	-3	1616	-7	1368	-6	1559	/	/	/
CC(=O)Nc1ccc(Br)cc1C(=O)C(=O)O	5	1927	12	1667	7	1641	/	/	/
Cc1ccc(C(C(=O)NCc2ccco2)N(CCc2ccccc2)C(=O)Cn2nnc3ccccc32)o1 (centres undefined)	32*	1885	8	1671	16	1653	12	5	16
CCN1/C(=C/C=C/C=C/c2sc3ccccc3[n+]2CC)Sc2ccccc21	339*	14504*	448*	13609*	541*	10856*	/	/	/
SMILES	PPARg SRC3 recr	SRC1 TRFRET art	PPARg SRC1 recr	SRC3 TRFRET art	PPARg SRC2 recr	TR-FRET SRC-2 ct	PPARg SRC2 ag	PPARg SRC1 conf	PPARg SRC3 ag
C/C(CC1CC2=C(CC1(C)C)C(C)(C)CCC2)=N\NC(N)=S (centres undefined)	8	/	7	/	6	1526	/	/	/
CCOC(=O)Nc1ccccc1C(=O)Nc1cc(C)cc(C)c1	6	1754	-1	1456	4	1463	/	/	/
CN(C)S(=O)(=O)c1cc(NC(=O)CN2CCN(c3ccccc3O)CC2)ccc1Cl	4	1608	2	1475	13	1683	/	/	/
Cn1c(/C=C(\C#N)C(N)=S)ccc1-c1ccc(Br)cc1	8	1794	13	1582	13	1756	/	/	/
S=c1[nH]nc(-c2ccccn2)n1/N=C/c1ccc(-c2ccccc2Br)o1	69*	5322*	69*	4805*	129*	4475*	82*	60*	53*
COc1ccc(CCN(C)C(=S)NC(=O)c2ccc(F)cc2Cl)cc1OC	-5	1656	0	1531	-8	1649	/	/	/
CNC(=S)N1N=C(c2ccc(OC)cc2)CC1c1ccc(Cl)cc1Cl (centres undefined)	16	3403*	22*	3446*	7	2360*	18	12	12
O=C(O)C1=C[C@H](c2csc3ccccc23)C[C@H](OCc2ccc(CO)cc2)O1	9	1867	24*	1734	15	1599	3	-3	1
COc1cccc(C2C(C(=O)c3cc4ccccc4o3)=C(O)C(=O)N2c2cc(C)on2)c1OC (centres undefined)	69*	/	50*	/	45*	2593*	36*	28*	25*
COc1cc(C(=O)Nc2nnc(-c3sccc3C)s2)cc(OC)c1OC	15	/	29*	/	24*	1729	55*	43*	37*
C/C(=N\Nc1nc2ccccc2s1)c1ccc(Br)s1	3	2044	23*	1556	3	1493	/	/	/
Cc1cc(-c2ccc(Cl)cc2)c(C#N)c(N)n1	19	/	19*	/	12	1825	3	1	0
Cc1c(C(=O)/C=C/c2cccs2)oc2ccc(F)cc12	24	/	28*	/	14	2116*	11	9	7
O=C(Nc1ccc2oc(-c3ccccc3)nc2c1)c1ccccc1F	-17	/	14	/	8	1684	/	/	/
COc1cc(N=Nc2c(C)n(C)n(-c3ccccc3)c2=O)ccc1N	11	1943	28*	1714	22	1662	2	2	3
S=c1[nH]nc(-c2cc(-c3ccco3)[nH]n2)n1-c1ccccc1	27*	/	6	/	18	1917	23*	16	14
